We go through five compounds from PubChem BioAssay.

SMILES strings stand for the structures. Activity calls are given as the source filed them.

The subject of assay [1] is Plasmodium falciparum Sir2 (PF13_0152, Sir2A). The experiment in a line: Plasmodium falciparum Sir2A binding compounds – biochemical, small-molecule microarray, 635 nm fluorescence, primary screen (AID 1098).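 Further: score merges spot fluorescence intensity with its signal-to-noise ratio.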 The following applies: fluorescence 635 nm, higher = more signal.
Assay [2] can be described thus: probe aDKK1 binding to arrayed compounds – biochemical, biotinylated probe, 635/667 nm fluorescence, primary screen (AID 1099).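 Further: score merges 667nm spot fluorescence with signal to noise across triplicate slides.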 The note with it: small-molecule microarray, higher = more signal.
Assay [3] can be described thus: probe aCHRDL2 binding to arrayed compounds – biochemical, biotinylated probe, 635/667 nm fluorescence, primary screen (AID 1100). The note with it: small-molecule microarray, higher = more signal.
Assay [4] is described as follows: change in splice reporter luminescence, either direction, cell-based, HEK293, spliceosome inhibition project, primary screen (AID 1101).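 Further: HEK293 cells carrying a splicing-competent luciferase reporter gene; test concentration not given here.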 The note with it: HEK293 splicing luciferase reporter, 24 h, higher = more signal, called active from +8 up or from −8 down. In general terms: Reporter assays use an easily measured gene product as a stand-in for the process of interest.

Assay [5] has as its target Fibroblast growth factor 10 (Homo sapiens) (UniProt O15520). The assay is described as follows: compounds binding fibroblast growth factor 10 – biochemical, small-molecule microarray, 635 nm fluorescence, primary screen (AID 1102). The note with it: FGF10 binding, fluorescence 635 nm, higher = more signal.
The subject of assay [6] is glycogen synthase kinase-3 (GSK3A per assay name; protocol says GSK3B). The assay is described as follows: compounds binding glycogen synthase kinase-3 – biochemical, small-molecule microarray, 635 nm fluorescence, GSK3A, primary screen (AID 1103). Further: the record names both GSK3A and GSK3B. The note with it: fluorescence 635 nm, higher = more signal.
For assay [7], the target named is Epidermal growth factor receptor (Homo sapiens) (UniProt P00533). The experiment in a line: compounds binding epidermal growth factor receptor – biochemical, small-molecule microarray, 635 nm fluorescence, primary screen (AID 1104).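 Further: score merges 667 nm emission intensity with spot signal to noise over triplicate slides.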 The note with it: EGFR binding, higher = more signal.
Assay [8] addresses Follistatin-related protein 3 (Homo sapiens) (UniProt O95633). The experiment in a line: compounds binding follistatin-related protein 3 – biochemical, small-molecule microarray, 635 nm fluorescence, primary screen (AID 1105).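 Further: score merges emission near 667 nm and signal to noise per printed spot across three slides.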 The following applies: FSTL3 binding, higher = more signal.
Assay [9] concerns the target Dickkopf-related protein 1 (Homo sapiens) (UniProt O94907). The assay is described as follows: small molecules binding DKK1 protein – biochemical, small-molecule microarray, 635 nm fluorescence scan, primary screen (AID 1106).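 Further: score merges emission near 667 nm with signal to noise over three replicate slides.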 The note with it: higher = more signal.
The subject of assay [10] is Inhibin beta A chain (activin A). The assay is described as follows: small molecules binding activin A – biochemical, small-molecule microarray, 635 nm fluorescence scan, primary screen (AID 1107).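 Further: mouse activin A protein probed at 4.33 µg/mL on printed slides; score merges bound-protein fluorescence near 667 nm with spot signal-to-noise.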 The note with it: INHBA, higher = more signal.
The test system of assay [11] is Human papillomavirus type 1a protein E7 (residues 44-93). The experiment in a line: small molecules binding HPV E7 44-93 – biochemical, small-molecule microarray, residues 44-93, 635 nm fluorescence, primary screen (AID 1108).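 Further: E7 fragment applied at 1 µg/mL in TBST for 1 h at 4 C; score combines spot fluorescence with its signal to noise ratio.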 The note with it: fluorescence 635 nm, higher = more signal.
Assay [12] in a line: hepatitis C replication reporter changes, two-sided – Huh7 cells, luciferase reporter, HCV replication inhibitor project, primary screen (AID 1109).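 Further: huh7 hepatoma cells harbouring a luciferase neomycin HCV replicon reporter; luciferase luminescence as measure of HCV replicon replication; test concentration not given here.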 The following applies: Huh7 HCV replicon luciferase reporter, 48 h; higher = more signal.
The target in assay [13] is Left-right determination factor 2 (Homo sapiens) (UniProt O00292). The assay is described as follows: small molecules binding LEFTY2 protein – biochemical, small-molecule microarray, 635 nm fluorescence scan, primary screen (AID 1110). The following applies: higher = more signal.
In assay [14] the target is Calmodulin-1 (Homo sapiens) (UniProt P0DP23). The assay is described as follows: small molecules binding calmodulin-1 with EGTA – biochemical, small-molecule microarray, Cy5-labelled CALM1, profiling panel (AID 1111).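 Further: labelled calmodulin applied in Tris saline Tween buffer holding calcium plus EGTA and DTT.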 The following applies: Cy5-CALM1 binding fluorescence, higher = more signal.
The target is the same in assay [15]. The assay is described as follows: small molecules binding Ca-loaded calmodulin-1 – biochemical, small-molecule microarray, Cy5-labelled CALM1, plus calcium, artefact control for SMM control-protein annotation, profiling panel (AID 1112).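 Further: score merges spot fluorescence with signal to noise from triplicate slides.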 The following applies: Cy5-CALM1 binding fluorescence, higher = more signal.
Assay [16] is described as follows: probe aWnt5a binding to arrayed compounds – biochemical, biotinylated probe, 635/667 nm fluorescence, primary screen (AID 1113).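 Further: score merges 667 nm fluorescence intensity with signal-to-noise per printed feature.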 The note with it: small-molecule microarray, higher = more signal.
A short description of assay [17]: probe aShh binding to arrayed compounds – biochemical, biotinylated probe, 635/667 nm fluorescence, primary screen (AID 1114).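 Further: probe is biotin-labelled aShh protein from a stem cell growth factor screen; measures binding of labelled protein to compounds printed on the slide; score merges feature fluorescence at 667 nm with signal-to-noise.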 The following applies: small-molecule microarray, higher = more signal.
Assay [18] is described as follows: probe aNog binding to arrayed compounds – biochemical, biotinylated probe, 635/667 nm fluorescence, primary screen (AID 1115).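 Further: probe is biotinylated aNog protein used at 0.15 µg/mL for 1 h at 4 C; z-score combines 667 nm fluorescence of each spot with its signal to noise.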 The following applies: small-molecule microarray, higher = more signal.
The target of assay [19] is Torsin-1A-interacting protein 1 (Homo sapiens) (UniProt Q5JTV8). The assay is described as follows: compound microarray binding of lysate hLAP1 – cell lysate, small-molecule microarray, COS7 lysate, 635/667 nm fluorescence, primary screen (AID 1116). The note with it: 635 nm fluorescence, higher = more signal.
Assay [20] deals with Alpha-bungarotoxin (Bungarus multicinctus) (UniProt P60615). The assay is described as follows: compounds binding labelled alpha-BTX control protein – biochemical, small-molecule microarray, Alexa647 label, 635/667 nm fluorescence, artefact control for SMM control protein annotation, profiling panel (AID 1117). The note with it: alpha-BTX-A647 binding fluorescence, higher = more signal.
Sequence of Alpha-bungarotoxin (Bungarus multicinctus) (P60615 whole entry, looked up): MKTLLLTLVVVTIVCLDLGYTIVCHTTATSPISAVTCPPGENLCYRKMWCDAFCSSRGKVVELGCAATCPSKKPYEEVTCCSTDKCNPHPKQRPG

Sequence of Torsin-1A-interacting protein 1 (Homo sapiens) (Q5JTV8 whole entry, looked up): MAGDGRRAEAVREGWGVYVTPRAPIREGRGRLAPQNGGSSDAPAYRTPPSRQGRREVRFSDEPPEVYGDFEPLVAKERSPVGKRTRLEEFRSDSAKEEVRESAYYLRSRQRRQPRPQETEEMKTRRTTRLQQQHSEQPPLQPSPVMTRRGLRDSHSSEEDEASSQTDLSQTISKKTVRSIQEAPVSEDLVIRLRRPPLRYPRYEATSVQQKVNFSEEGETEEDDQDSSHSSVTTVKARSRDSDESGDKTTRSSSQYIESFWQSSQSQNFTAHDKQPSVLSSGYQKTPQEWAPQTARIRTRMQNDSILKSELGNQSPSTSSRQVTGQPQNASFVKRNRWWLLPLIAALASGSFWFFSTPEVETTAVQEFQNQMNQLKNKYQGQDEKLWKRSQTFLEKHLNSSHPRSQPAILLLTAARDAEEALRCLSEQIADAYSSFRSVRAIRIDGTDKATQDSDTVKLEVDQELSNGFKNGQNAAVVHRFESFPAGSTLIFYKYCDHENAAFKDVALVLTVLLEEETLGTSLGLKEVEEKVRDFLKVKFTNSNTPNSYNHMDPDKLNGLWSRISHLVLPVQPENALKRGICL
Sequence of Left-right determination factor 2 (Homo sapiens) (O00292 whole entry, looked up): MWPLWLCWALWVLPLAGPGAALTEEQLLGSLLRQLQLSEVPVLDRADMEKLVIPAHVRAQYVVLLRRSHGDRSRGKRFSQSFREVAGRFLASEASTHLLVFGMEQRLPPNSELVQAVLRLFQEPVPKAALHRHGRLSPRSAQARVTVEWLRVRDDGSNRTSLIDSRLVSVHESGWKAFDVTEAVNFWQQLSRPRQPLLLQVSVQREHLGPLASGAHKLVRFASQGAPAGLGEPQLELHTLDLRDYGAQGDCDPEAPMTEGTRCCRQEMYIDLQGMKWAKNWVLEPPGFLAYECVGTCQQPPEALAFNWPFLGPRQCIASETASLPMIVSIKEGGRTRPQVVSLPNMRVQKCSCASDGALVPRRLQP
Sequence of Follistatin-related protein 3 (Homo sapiens) (O95633 whole entry, looked up): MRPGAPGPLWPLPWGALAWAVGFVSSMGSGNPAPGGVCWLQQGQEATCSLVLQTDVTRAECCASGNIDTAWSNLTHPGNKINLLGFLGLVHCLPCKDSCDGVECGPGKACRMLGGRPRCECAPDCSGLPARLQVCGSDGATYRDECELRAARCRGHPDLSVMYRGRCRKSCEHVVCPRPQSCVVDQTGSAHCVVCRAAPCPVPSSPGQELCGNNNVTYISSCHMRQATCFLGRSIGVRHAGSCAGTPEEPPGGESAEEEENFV
Sequence of Dickkopf-related protein 1 (Homo sapiens) (O94907 whole entry, looked up): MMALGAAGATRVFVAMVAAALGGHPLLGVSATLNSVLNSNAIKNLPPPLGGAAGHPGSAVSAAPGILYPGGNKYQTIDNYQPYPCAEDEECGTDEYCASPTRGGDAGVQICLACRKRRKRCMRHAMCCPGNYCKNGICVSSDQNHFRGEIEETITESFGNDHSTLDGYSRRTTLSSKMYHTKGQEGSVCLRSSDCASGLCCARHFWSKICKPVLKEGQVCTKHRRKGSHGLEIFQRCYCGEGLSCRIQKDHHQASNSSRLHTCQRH
Sequence of Epidermal growth factor receptor (Homo sapiens) (P00533 whole entry, looked up): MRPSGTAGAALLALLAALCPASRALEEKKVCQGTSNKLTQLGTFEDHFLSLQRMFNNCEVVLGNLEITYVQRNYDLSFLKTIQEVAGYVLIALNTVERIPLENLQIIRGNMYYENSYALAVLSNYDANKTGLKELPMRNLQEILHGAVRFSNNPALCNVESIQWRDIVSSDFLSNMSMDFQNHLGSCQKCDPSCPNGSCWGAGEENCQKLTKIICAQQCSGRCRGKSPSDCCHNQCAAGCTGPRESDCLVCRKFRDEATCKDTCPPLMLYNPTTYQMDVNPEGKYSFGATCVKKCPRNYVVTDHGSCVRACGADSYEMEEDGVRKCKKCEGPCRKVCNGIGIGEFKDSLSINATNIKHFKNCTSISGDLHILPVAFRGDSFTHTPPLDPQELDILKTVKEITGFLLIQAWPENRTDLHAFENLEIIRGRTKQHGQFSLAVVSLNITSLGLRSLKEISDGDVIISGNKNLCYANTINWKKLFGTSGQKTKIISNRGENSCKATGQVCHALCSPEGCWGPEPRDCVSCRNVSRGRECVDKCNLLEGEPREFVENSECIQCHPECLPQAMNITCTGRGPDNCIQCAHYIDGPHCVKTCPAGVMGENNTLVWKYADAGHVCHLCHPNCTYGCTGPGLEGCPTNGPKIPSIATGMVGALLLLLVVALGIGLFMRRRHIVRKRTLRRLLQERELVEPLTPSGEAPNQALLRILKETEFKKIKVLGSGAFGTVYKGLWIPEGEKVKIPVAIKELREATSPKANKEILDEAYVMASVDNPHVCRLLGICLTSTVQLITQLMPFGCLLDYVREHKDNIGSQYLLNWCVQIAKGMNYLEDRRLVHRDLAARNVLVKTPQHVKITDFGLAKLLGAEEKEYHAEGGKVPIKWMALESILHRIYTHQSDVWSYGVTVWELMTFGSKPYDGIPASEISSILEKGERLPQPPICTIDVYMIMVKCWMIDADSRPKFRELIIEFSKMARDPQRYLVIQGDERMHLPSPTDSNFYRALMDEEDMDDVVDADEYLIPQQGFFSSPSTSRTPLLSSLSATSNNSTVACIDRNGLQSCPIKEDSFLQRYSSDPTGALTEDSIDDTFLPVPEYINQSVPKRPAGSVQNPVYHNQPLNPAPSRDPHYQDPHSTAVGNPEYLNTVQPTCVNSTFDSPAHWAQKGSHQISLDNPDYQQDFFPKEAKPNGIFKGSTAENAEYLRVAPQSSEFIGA
Sequence of Fibroblast growth factor 10 (Homo sapiens) (O15520 whole entry, looked up): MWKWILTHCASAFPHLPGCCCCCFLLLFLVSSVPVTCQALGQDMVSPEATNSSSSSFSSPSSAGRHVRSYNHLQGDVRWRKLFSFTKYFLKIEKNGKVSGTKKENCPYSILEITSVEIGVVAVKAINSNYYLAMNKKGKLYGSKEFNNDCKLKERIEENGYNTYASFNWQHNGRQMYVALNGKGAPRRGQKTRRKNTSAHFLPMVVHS

Take `CC(=O)N1Cc2ccccc2C[C@@]2(N=C(c3ccc(OCCCO)cc3)O[C@H]2c2ccccc2)C1=O`: the composite z-score in assay [1] amounted to 1.54; in [2] it was 0.927; in assay [3], 0.82; in assay [5], 1.16; in assay [6], 1.09; in assay [7], 0.361. The composite z-score stood at 1.19 in assay [8]; 0.653 in assay [9]; 1.03 in assay [10]; 0.671 in [11]; 0.587 in [13]; 1.26 in assay [14]. For the same compound, the composite z-score in assay [15] was 0.465; in assay [16], -0.0051; in assay [17] it was 0.0895; in [18], 0.909; in assay [19] it was 2.05; in assay [20] it was 2.37. Also, the z-score is -2.97 (inactive) in assay [4] and -2.83 in assay [12].
On to `C=C[C@@H](C)[C@@H](OC(=O)Nc1ccc(OC)cc1)c1ccc(O)c2ccccc12`, for which the composite z-score is 1.13 in assay [1]; -0.241 in assay [2]; -0.576 in [3]; 0.856 in [5]; 0.357 in assay [6]; 0.762 in assay [7]. In addition, the composite z-score in assay [8] is 0.723; in [9], 0.475; in assay [10], 1.24; in assay [11] it was 0.118; in assay [13], 0.312; in assay [14], -0.27. For the same compound, the composite z-score in assay [15] is -0.667; in [16], -0.152; in [17], -0.223; in assay [18], -0.409; in assay [19] it was -0.0999; in assay [20], -0.511. Further, the z-score is -0.0898 (inactive) in [4] and -1.84 in assay [12].
With `COCCCNC(=O)[C@@]1(Sc2ccc(C)cc2)CC(=O)N(Cc2ccccc2)[C@@H]1c1ccc(CO)cc1`, the composite z-score in assay [1] was 1.54; in assay [2], 0.0112; in assay [3], 0.144; in [5], -0.342; in assay [6], -0.21; in assay [7], -0.58. The composite z-score was -0.702 in [8]; -0.344 in assay [9]; -0.29 in [10]; 0.0655 in assay [11]; -0.993 in assay [13]; -0.488 in assay [14]. For the same compound, the composite z-score in assay [15] was -0.58; in assay [16], -0.0221; in assay [17] it was -0.0324; in assay [18] it was 0.336; in assay [19], -0.36; in assay [20] it was -0.941. Also, the z-score in assay [4] is -0.74 (inactive); in assay [12] it was -1.29.
Turning to `O=C1C2C=CC(C(O)C3CC=CCC3)N(n3cnnc3)C2C(=O)N1Cc1ccccc1` (stereo not given), the composite z-score in assay [1] was 0.213; in [2], -0.3; in assay [3], 0.348; in assay [5], -0.644; in assay [6], -0.406; in [7], -1.64. In addition, the composite z-score was -1 in assay [8]; -0.746 in assay [9]; 0.672 in assay [10]; -0.318 in [11]; -0.49 in [13]; -0.292 in assay [14]. In addition, the composite z-score is -0.92 in assay [15]; -0.154 in assay [16]; 0.0684 in assay [17]; 0.336 in assay [18]; 0.752 in assay [19]; 0.365 in [20]. Also, the z-score in assay [4] was 0.276 (inactive); in [12], -0.151.
Turning to `CCCCC(=C=CC[C@H](O)c1ccccc1OCCO)C[C@H](O)c1cc(Cl)cc(Cl)c1O`, the composite z-score in assay [1] is 1.26; in [2], 0.0947; in assay [3] it was 0.0444; in [5], 0.345; in assay [6] it was 0.24; in assay [7], -0.619. The composite z-score in [8] was 0.179; in assay [9], -0.429; in assay [10], 0.796; in [11], 0.405; in assay [13], -0.408; in assay [14] it was 0.684. Besides, the composite z-score in assay [15] is 0.466; in assay [16], -0.0445; in assay [17], 0.0278; in [18] it was 0.22; in assay [19], 0.582; in [20], 0.876. Besides, the values for the z-score in [4] and in assay [12] were 0.23 (inactive) and -1.18, respectively.
